The list is not random: actives were taken first. Their share in the collection is about 2.4%.
D2 ag-1: D2 dopamine receptor (human) agonism | activation, % at 2 µM | HEK293 T-REx D2 cells, calcium flux agonist mode | P14416 | 340,000 tested, 0.53% active;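 active means activation over 3 SD above normal in the single-dose calcium agonist read, cut at about 30% in these data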; further: 0% is about no effect
Target sequence (P14416 whole entry, looked up): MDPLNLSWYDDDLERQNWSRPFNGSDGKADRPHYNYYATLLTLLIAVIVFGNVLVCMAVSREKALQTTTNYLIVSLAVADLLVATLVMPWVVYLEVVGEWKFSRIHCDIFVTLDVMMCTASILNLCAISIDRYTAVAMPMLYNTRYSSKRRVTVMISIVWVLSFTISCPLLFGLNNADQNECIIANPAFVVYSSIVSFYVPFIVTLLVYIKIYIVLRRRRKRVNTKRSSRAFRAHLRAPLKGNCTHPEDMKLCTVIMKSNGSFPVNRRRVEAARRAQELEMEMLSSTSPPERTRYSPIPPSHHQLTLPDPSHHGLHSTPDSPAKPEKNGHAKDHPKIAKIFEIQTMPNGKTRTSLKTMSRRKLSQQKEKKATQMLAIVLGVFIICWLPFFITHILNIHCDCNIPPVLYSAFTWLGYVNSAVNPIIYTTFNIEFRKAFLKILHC
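Agonism scored from kinetic calcium signal (1 read/sec, 180 s) following compound pin transfer, after a 10 s baseline. Cells: HEK293 Trex line expressing inducible D2 receptor coupled to calcium, dye-loaded after overnight culture at 30 C.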
D2 antag: antagonists of human D2 dopamine receptor | P14416 | HEK293 TREx D2 cells, calcium flux, dopamine EC80 | inhibition, % at 10 µM | 340,000 tested, 2% active | AID 485344; in the data active means inhibition above about 30%; inactive means below that, where a call was filed; further: 0% is about no effect
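Measurement of antagonist activity uses fluorescent calcium dye in inducible HEK293 T-REx D2 cells: 10 s baseline, compound addition with 180 s read, EC80 dopamine addition with a further 180 s read.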
D2 PAM-1: positive allosteric modulators of human D2 dopamine receptor. HEK293 T-REx D2, calcium flux, EC20 dopamine potentiation. potentiation, % at 10 µM. 340,000 tested, 0.34% active;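 active means potentiation over 3 SD above the plate norm, cut at about 30% in these data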; further: 0% is about no effect
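Cells plated with tetracycline inducer and held overnight at 30 C; calcium dye loaded 30–90 min at room temperature; baseline taken, compound added and read 180 s; EC20 dopamine then added and read 180 s.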
D2 ag-2: activates the human D2 dopamine receptor. DiscoveRx PathHunter D2 beta-arrestin, luminescence, 90 min; 100% = 57 uM dopamine signal. P14416. 360,000 tested, 0.084% active. AID 624465. activation, % (test concentration not listed); in the data active means activation above about 40%
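Agonist mode: compounds alone added to overnight-plated D2 PathHunter cells for 90 min at 37 C, with 57 uM final dopamine (EC100) defining full response. Beta-arrestin recruitment detected by chemiluminescent reagent, read after 1 h at ambient temperature.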
D2 PAM-2: potentiates the human D2 dopamine receptor allosterically; potentiation, % (test concentration not listed); 360,000 tested, 0.23% active; DiscoveRx D2 beta-arrestin cells, luminescence, 90 min; 100% = 57 uM dopamine signal; in the data active means potentiation above about 50%
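PathHunter beta-arrestin assay in DiscoveRx D2 cells. Compounds were added with an EC20 of dopamine (50 nM final) for 90 min at 37 deg C. Luminescence was read 1 h after detection reagent, with 57 uM dopamine as the EC100 control.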
Starred values were filed as active, the others as inactive; . = no result shown.

SMILES | D2 ag-1 | D2 antag | D2 PAM-1 | D2 ag-2 | D2 PAM-2
Cc1ccc(Cn2cc(S(=O)(=O)c3ccc(C(C)C)cc3)c(=O)c3cc4c(cc32)OCO4)cc1 | 0.1 | 36.1* | 7.6 | -2.8 | 5.5
Cc1nc(N2CCOCC2)[nH]c(=O)c1CCC(C)C | 0.4 | 0.3 | 0.9 | -2.5 | 14.2
CC(C)NC(=O)N(C)C[C@H]1Oc2ccc(NC(=O)NC3CCCCC3)cc2C(=O)N([C@H](C)CO)C[C@@H]1C | . | . | . | 0.8 | -4.7
O=C(CCC(=O)Nc1ccc(Br)cc1)N/N=C/c1ccc(O)cc1 | -1.3 | 33.3* | -23.2 | -4.3 | -23.0
O=C(CCN1CCN(C(c2ccccc2)c2ccccc2)CC1)N/N=C/c1ccc(O)cc1 | -2.8 | -11.1 | -18.7 | -3.1 | -26.8
CCCCNC(=O)NS(=O)(=O)c1ccc(C)cc1 | 0.6 | 33.2* | 19.6 | -4.4 | -6.0
CC(C(=O)Nc1ccc(OCc2ccccc2)cc1)N1CCCC1 (configuration not stated) | 0.0 | 7.2 | -2.2 | 2.9 | 0.6
Cc1ccc(S(=O)(=O)N(CC(=O)N2CCCCC2)c2cccc(C)c2)cc1 | 0.1 | 31.8* | -9.4 | -1.1 | -5.7
Cc1ccc(S(=O)(=O)N2CCC(C(=O)OC(C)C(=O)N(C)c3ccccc3)CC2)cc1C (configuration not stated) | 0.4 | -4.5 | 2.8 | -0.9 | 2.0
Cc1ccc(NC(=O)Cc2ncc(C(F)(F)F)cc2Cl)cc1Cl | -0.2 | 43.9* | -7.4 | -1.2 | -17.4
CC(OC(=O)/C=C/c1cccs1)C(=O)NC1CCCCC1C (configuration not stated) | -0.2 | 8.0 | 9.4 | -2.5 | 3.6
C=CCNc1nc(Cl)nc(Nc2ccc(OC)cc2OC)n1 | 0.2 | -13.4 | 1.4 | -1.4 | -4.3
COc1ccc(CCNC(=O)c2noc3c2CCCC3)cc1OC | -0.1 | 42.2* | 1.8 | -0.8 | -13.4
Cc1cccc(NC(=S)NC(NC(=O)c2ccco2)C(Cl)(Cl)Cl)c1 (configuration not stated) | 0.6 | 30.3* | -23.8 | 0.2 | -28.7
C#Cc1ccc(CN2CCC(Oc3ccc(C(=O)NCc4ccccn4)cc3)CC2)cc1 | -0.2 | 36.4* | -18.5 | -3.0 | -31.4
COc1ccccc1NS(=O)(=O)c1cccc(C(=O)NCC(c2ccco2)N(C)C)c1 (configuration not stated) | -0.1 | 12.5 | -20.7 | -1.3 | -38.4
COc1ccc(C(=O)N(Cc2sccc2C)C2CCS(=O)(=O)C2)cc1 (configuration not stated) | -0.8 | 37.8* | 0.0 | 2.9 | -14.3
CC1(C)Cc2c(sc3nc[nH]c(=O)c23)CO1 | -0.6 | 19.2 | 5.7 | -0.2 | 3.4
O=C(CSc1nc(-c2ccccc2)[nH]c1-c1ccc(F)cc1)NC1CCCC1 | 8.6 | . | -14.1 | . | .
CCC(C(=O)OCC(=O)C1(O)CCC2C3CCC4=CC(=O)CCC4(C)C3C(O)CC21C)C(C)C (configuration not stated) | . | . | . | 9.3 | 55.6*
COc1ccc(NS(=O)(=O)c2c(C)cc(C)cc2C)cc1 | 0.6 | 33.5* | -4.7 | -1.2 | 10.8
Cc1cc(C(=O)NCCN2CCN(c3cccc(Cl)c3)CC2)n(-c2ccccc2)n1 | -3.0 | 12.4 | -5.3 | -4.3 | -8.3
COc1ccc(-c2nc3sc(CCNC(=O)C(=O)Nc4cccc(NC(C)=O)c4)c(C)n3n2)cc1 | 1.2 | . | -7.4 | . | .
Cc1ccccc1C(=O)N(CC(=O)Nc1sc(C)c(C)c1C(N)=O)C1CCCC1 | 1.0 | -8.3 | 1.3 | -8.1 | 3.8
Cn1nnnc1SCC(=O)N1CCc2ccccc21 | 0.3 | 3.3 | -0.8 | -1.4 | -7.0
SMILES | D2 ag-1 | D2 antag | D2 PAM-1 | D2 ag-2 | D2 PAM-2
Cn1c(=O)c2c(nc(N/N=C/c3ccco3)n2C)n(C)c1=O | -0.1 | 52.3* | -0.7 | 2.1 | 3.7
Cc1ccccc1NC(=O)CCn1cnc2onc(-c3ccc(F)cc3)c2c1=O | 0.2 | . | -2.8 | . | .
O=c1c2ccsc2ncn1Cc1ccc(Cl)cc1 | 0.8 | 38.0* | 2.9 | -8.3 | -2.0
Cn1cc(CN2CCN(c3ccccc3)CC2)c2ccccc21 | 74.1* | 80.9* | -15.8 | 7.3 | -10.1
CCC(Cn1nnc2ccccc2c1=O)NC(=O)Nc1ccccc1OC (configuration not stated) | 0.2 | . | 8.0 | . | .
CN(C)S(=O)(=O)c1ccc(NC(=O)C2CC(=O)N(Cc3ccccc3Cl)C2)cc1 (configuration not stated) | 0.0 | -1.8 | 7.4 | 1.5 | -13.1

Screens: PubChem, National Center for Advancing Translational Sciences (NCATS)
